In ChEMBL document CHEMBL1961873, “Compounds: GSK PKIS; Assays: Nanosyn kinase panel” (2012) one finds inhibition data, which are given here for six compounds.

Test [1] deals with CDK3/Cyclin E (Homo sapiens) (UniProt P24864+Q00526). The settings on record: at 1 µM.
Test [2] deals with Cyclin-dependent kinase 4 (Homo sapiens) (UniProt P11802). The settings on record: at 0.1 µM.
Test [3] has the same target. The settings on record: at 1 µM.
The target in test [4] is Cyclin-dependent kinase 5 (Homo sapiens) (UniProt Q00535). The following applies: at 0.1 µM.
Test [5] shares this target. The settings on record: at 1 µM.
Test [6] addresses Cyclin-dependent kinase 6 (Homo sapiens) (UniProt Q00534). The following applies: at 0.1 µM.
Test [7] has the same target. The following applies: at 1 µM.
In test [8] the target is Dual specificity protein kinase CLK2 (Homo sapiens) (UniProt P49760). The following applies: at 0.1 µM.
For test [9] the target is unchanged. The settings on record: at 1 µM.
Test [10] deals with Dual specificity protein kinase CLK3 (Homo sapiens) (UniProt P49761). The settings on record: at 0.1 µM.
For test [11] the target is unchanged. The settings on record: at 1 µM.
The target of test [12] is Dual specificity tyrosine-phosphorylation-regulated kinase 1A (Homo sapiens) (UniProt Q13627). The following applies: at 0.1 µM.
The target is the same in test [13]. The following applies: at 1 µM.
The target in test [14] is Dual specificity tyrosine-phosphorylation-regulated kinase 1B (Homo sapiens) (UniProt Q9Y463). The following applies: at 0.1 µM.
Test [15] has the same target. The settings on record: at 1 µM.
In test [16] the target is T1, Dual specificity tyrosine-phosphorylation-regulated kinase 2 (Homo sapiens) (UniProt Q92630).
T1 sequence (whole entry): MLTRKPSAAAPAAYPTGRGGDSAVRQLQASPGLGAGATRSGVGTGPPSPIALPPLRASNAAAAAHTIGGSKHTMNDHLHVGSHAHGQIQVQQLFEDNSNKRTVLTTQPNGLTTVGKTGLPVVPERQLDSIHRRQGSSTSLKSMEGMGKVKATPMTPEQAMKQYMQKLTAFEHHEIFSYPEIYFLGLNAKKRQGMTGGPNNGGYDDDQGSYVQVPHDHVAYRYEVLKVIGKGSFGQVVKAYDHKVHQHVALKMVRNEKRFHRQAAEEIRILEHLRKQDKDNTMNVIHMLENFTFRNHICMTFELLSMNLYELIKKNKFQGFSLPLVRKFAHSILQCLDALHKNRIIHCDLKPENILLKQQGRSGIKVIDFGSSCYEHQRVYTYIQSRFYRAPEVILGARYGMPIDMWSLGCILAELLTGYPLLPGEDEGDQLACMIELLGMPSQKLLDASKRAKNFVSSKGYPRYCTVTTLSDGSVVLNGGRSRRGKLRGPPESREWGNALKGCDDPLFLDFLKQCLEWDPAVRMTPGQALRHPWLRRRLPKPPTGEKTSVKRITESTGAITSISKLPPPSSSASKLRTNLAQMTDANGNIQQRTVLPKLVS
The settings on record: at 0.1 µM.

Test [17] concerns the target T1, Dual specificity tyrosine-phosphorylation-regulated kinase 2 (Homo sapiens). The settings on record: at 1 µM.
Test [18] has as its target Glycogen synthase kinase-3 alpha (Homo sapiens) (UniProt P49840). The settings on record: at 0.1 µM.
Test [19] has the same target. The following applies: at 1 µM.
Test [20] concerns the target Glycogen synthase kinase-3 beta (Homo sapiens) (UniProt P49841). The settings on record: at 0.1 µM.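 Further: values are mean percent inhibition of GSK3B activity, from the GSK Published Kinase Inhibitor Set (PKIS) screening dataset.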

SMILES strings stand for the structures.

Sequence of Cyclin-dependent kinase 4 (Homo sapiens) (P11802 whole entry): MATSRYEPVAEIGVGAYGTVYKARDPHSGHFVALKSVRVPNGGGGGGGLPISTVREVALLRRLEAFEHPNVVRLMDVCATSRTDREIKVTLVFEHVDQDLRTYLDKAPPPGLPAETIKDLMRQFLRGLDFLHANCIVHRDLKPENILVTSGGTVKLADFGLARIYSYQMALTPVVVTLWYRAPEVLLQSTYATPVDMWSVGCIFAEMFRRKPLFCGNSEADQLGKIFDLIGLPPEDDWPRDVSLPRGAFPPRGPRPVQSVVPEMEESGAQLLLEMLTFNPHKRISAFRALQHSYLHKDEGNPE
Sequence of Glycogen synthase kinase-3 alpha (Homo sapiens) (P49840 2-483 limits assumed): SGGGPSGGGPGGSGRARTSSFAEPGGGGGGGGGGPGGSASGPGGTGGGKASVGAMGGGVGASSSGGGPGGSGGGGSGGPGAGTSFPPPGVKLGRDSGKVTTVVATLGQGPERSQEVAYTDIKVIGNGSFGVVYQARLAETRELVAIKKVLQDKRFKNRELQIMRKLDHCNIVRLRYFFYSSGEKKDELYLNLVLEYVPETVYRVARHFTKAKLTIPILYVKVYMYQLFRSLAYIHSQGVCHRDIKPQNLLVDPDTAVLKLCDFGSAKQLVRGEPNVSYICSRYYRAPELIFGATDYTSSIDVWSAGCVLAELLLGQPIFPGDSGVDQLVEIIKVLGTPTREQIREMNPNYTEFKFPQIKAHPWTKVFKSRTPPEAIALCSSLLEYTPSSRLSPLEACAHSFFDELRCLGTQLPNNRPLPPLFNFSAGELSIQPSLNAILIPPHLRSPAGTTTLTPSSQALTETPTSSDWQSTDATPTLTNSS
Sequence of CDK3/Cyclin E (Homo sapiens) (P24864 whole entry, looked up): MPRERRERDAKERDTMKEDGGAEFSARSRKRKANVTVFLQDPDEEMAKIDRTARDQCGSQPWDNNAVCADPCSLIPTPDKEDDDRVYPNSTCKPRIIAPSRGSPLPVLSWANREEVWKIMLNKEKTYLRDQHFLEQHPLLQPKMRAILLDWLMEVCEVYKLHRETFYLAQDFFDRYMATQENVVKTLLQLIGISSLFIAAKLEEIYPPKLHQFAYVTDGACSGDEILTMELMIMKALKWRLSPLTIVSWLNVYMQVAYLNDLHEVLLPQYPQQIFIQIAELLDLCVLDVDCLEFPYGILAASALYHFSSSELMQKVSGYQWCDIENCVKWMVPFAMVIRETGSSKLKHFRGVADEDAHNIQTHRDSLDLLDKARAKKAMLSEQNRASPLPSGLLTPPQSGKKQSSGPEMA
Sequence of CDK3/Cyclin E (Homo sapiens) (Q00526 whole entry, looked up): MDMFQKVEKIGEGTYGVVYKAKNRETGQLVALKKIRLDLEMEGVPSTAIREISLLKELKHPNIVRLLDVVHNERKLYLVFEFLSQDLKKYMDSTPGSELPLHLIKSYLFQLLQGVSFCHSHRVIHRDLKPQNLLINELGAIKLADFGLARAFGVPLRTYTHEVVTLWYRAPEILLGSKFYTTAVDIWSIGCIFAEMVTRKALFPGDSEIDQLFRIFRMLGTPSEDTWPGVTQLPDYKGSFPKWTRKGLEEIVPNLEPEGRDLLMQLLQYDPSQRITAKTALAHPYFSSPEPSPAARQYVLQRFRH
Sequence of Cyclin-dependent kinase 6 (Homo sapiens) (Q00534 whole entry): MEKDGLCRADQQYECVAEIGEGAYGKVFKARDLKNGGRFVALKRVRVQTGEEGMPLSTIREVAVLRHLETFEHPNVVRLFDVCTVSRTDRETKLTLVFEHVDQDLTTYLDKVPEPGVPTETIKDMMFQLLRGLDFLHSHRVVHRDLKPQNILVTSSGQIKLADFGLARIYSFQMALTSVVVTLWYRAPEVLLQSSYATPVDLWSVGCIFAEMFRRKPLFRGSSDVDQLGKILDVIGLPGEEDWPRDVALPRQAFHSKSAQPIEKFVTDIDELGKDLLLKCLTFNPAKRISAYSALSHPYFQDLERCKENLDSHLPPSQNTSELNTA
Sequence of Dual specificity protein kinase CLK3 (Homo sapiens) (P49761 whole entry, looked up): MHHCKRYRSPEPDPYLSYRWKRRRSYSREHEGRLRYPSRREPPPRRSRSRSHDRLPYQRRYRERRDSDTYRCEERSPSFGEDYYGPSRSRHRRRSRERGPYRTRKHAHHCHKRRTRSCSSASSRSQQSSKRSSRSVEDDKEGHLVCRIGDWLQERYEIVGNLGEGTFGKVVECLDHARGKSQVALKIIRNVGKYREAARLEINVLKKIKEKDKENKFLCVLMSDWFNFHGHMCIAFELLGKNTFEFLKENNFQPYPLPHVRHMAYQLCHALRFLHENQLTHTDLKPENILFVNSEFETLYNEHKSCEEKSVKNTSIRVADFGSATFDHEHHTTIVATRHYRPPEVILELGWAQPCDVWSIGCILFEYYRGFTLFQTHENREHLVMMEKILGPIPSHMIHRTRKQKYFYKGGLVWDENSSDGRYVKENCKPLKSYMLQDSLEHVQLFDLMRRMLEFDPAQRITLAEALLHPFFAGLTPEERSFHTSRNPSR
Sequence of Dual specificity protein kinase CLK2 (Homo sapiens) (P49760 whole entry, looked up): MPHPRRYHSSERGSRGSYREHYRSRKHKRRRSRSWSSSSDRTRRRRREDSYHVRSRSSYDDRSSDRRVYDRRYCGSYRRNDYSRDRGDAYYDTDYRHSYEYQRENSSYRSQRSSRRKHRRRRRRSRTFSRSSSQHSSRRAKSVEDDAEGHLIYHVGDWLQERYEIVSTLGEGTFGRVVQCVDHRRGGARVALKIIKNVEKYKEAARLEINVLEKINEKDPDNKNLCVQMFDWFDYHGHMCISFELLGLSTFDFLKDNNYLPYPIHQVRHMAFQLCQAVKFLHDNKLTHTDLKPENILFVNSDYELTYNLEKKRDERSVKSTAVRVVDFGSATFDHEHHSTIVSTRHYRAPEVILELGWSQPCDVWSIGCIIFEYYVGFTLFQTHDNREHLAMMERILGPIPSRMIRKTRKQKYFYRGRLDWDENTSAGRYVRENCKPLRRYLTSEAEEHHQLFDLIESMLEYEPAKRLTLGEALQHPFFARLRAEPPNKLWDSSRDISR
Sequence of Glycogen synthase kinase-3 beta (Homo sapiens) (P49841 whole entry, looked up): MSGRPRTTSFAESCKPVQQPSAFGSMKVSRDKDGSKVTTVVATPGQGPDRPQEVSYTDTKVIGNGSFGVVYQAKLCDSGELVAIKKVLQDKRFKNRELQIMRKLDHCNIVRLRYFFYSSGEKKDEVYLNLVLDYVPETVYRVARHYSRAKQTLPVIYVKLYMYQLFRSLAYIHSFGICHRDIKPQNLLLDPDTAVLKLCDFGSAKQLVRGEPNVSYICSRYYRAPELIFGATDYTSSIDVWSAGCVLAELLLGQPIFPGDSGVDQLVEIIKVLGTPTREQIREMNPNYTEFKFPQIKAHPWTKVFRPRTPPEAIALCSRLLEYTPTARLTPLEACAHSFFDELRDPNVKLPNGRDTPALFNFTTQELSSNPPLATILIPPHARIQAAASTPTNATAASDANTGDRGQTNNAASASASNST
Sequence of Dual specificity tyrosine-phosphorylation-regulated kinase 1B (Homo sapiens) (Q9Y463 whole entry, looked up): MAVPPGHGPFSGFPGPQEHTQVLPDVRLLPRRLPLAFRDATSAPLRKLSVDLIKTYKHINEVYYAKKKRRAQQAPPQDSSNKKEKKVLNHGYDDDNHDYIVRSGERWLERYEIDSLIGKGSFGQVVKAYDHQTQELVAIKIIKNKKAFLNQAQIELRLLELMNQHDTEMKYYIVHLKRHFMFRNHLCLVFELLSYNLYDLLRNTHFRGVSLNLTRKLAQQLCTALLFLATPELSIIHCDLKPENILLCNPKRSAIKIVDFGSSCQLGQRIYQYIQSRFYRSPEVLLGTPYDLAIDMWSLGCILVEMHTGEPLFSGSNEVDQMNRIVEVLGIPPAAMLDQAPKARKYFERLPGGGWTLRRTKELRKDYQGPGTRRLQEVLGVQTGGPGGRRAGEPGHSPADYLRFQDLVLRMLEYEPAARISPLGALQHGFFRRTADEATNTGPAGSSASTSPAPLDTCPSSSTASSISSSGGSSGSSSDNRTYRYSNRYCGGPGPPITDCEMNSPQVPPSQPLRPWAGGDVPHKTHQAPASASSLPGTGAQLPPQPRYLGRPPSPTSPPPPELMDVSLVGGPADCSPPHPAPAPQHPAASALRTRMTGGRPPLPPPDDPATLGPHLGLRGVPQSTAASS
Sequence of Cyclin-dependent kinase 5 (Homo sapiens) (Q00535 whole entry, looked up): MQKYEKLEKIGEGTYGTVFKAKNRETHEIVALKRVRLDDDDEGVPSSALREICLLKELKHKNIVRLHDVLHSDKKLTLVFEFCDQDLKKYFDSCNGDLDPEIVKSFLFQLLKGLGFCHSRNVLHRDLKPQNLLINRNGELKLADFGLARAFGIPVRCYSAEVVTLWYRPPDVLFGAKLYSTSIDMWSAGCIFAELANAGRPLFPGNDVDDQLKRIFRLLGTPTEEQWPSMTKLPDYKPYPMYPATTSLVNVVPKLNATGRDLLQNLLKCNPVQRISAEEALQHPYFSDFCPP

Regarding `O=C(Nc1ccc(Oc2ccc3[nH]c(NC(=O)c4ccccc4)nc3c2)cc1)Nc1cc(C(F)(F)F)ccc1F`, the inhibition in test [1] is -1.42%; in [2], 3.17%; in test [3] it was 4.9%; in [4] it was 0.47%; in [5], 3.03%; in test [6], 2.76%. In addition, the inhibition in test [7] was 4.46%; in test [8] it was 0.71%; in [9], 1.05%; in test [10], 1.59%; in [11] it was 3.71%; in test [12], 1.94%. Besides, the inhibition in test [13] is 4.75%; in [14], 0.86%; in test [15], 3.47%; in test [16] it was 2.36%; in test [17], 3.65%; in [18] it was 3.49%. The inhibition is 8.16% in test [19] and 3.19% in [20].
Turning to `C[C@@H](Oc1cc(-n2cnc3ccc(OCC4CCN(C)CC4)cc32)sc1C(N)=O)c1ccccc1Cl`, the inhibition in [1] was -1.61%; in [2], 2.79%; in test [3] it was 7.39%; in test [4] it was 1.33%; in test [5] it was 3.11%; in [6] it was 0.41%. The inhibition worked out at 0.37% in test [7]; 1.46% in [8]; 7.9% in test [9]; 1.64% in test [10]; 2.9% in test [11]; 2.94% in [12]. For the same compound, the inhibition in test [13] came out at 3.56%; in [14], 1.54%; in [15] it was 2.55%; in test [16] it was 4.66%; in test [17], 9.72%; in test [18], 4.39%. For the same compound, the inhibition in test [19] amounted to 10.2%; in test [20] it was 2.71%.
For `O=C(NCC1CC1)c1ccc(-c2cccc(C(=O)NC3CC3)c2)cc1`, the inhibition in test [1] is 2.64%; in test [2] it was 2.46%; in [3], 2.18%; in test [4] it was 0.16%; in test [5], 0.99%; in test [6], 5.87%. Moreover, the inhibition in test [7] is -0.5%; in test [8], -0.19%; in [9], 1.77%; in test [10], 0.44%; in [11], 2.44%; in test [12], 0.99%. Also, the inhibition in test [13] is 2.88%; in [14], 0.66%; in test [15], 1.93%; in test [16] it was 2.27%; in test [17], 3.38%; in test [18], 1.5%. For the same compound, the inhibition is 3.17% in test [19] and 1.32% in test [20].
Turning to `COc1cc(Nc2ncc(-c3ccccc3)o2)cc(OC)c1OC`, the inhibition in [1] was determined as 5.95%; in [2], 0.45%; in [3] it was 1.93%; in test [4], 0.52%; in [5], 6.19%; in [6], 0.43%. Further, the inhibition in [7] is 3.26%; in test [8] it was 0.35%; in test [9], 3.33%; in test [10] it was 0.69%; in test [11], 0.88%; in test [12], 1.8%. The inhibition is 6.39% in test [13]; 1.65% in test [14]; 3.72% in test [15]; -2.15% in [16]; -1.69% in test [17]; 5.71% in [18]. Also, the inhibition was found to be 34.4% in test [19] and 5.44% in test [20].
Regarding `NS(=O)(=O)c1ccc(N/N=C2\C(=O)Nc3ccc(-c4cnco4)cc32)cc1`, the inhibition was 89.2% in test [1]; 6.57% in test [2]; 42% in test [3]; 50.2% in [4]; 71.8% in test [5]; 9.49% in [6]. Besides, the inhibition in test [7] was 50.3%; in test [8], 5.36%; in test [9], 35.9%; in test [10], -3.12%; in test [11], 1.68%; in test [12], 29.3%. Moreover, the inhibition was 81.2% in [13]; 4.08% in [14]; 38.5% in test [15]; 9.21% in [16]; 52% in test [17]; 31.6% in test [18]. The values for the inhibition in test [19] and in test [20] were 67.4% and 26.4%, respectively.
Take `N#Cc1ccc(Oc2nccc(-c3c(-c4ccc(F)cc4)ncn3C3CCNCC3)n2)cc1`: the inhibition in [1] is -2.53%; in [2] it was 0.98%; in test [3], 3.8%; in [4], 0.41%; in [5], 1.15%; in test [6], 1.26%. The inhibition in test [7] is -1.15%; in test [8], 1%; in [9] it was -0.9%; in test [10], 0.28%; in [11], -0.16%; in [12], 2.5%. For the same compound, the inhibition is 3.49% in [13]; -2.39% in [14]; -1.58% in [15]; 2.92% in test [16]; 2.24% in test [17]; 1.66% in test [18]. The inhibition came to 2.69% in test [19] and 0.3% in [20].
